This is an account of results in PubChem BioAssay (NCI).

Some test systems named below: SK-MEL-2 melanoma; EKVX NSCLC; SN12C renal; UO-31 renal; ACHN renal; CAKI-1 renal; A498 renal; CCRF-CEM leukemia; MOLT-4 leukemia; SR leukemia; RPMI-8226 leukemia; OVCAR-8 ovarian; OVCAR-5 ovarian; OVCAR-4 ovarian; SK-OV-3 ovarian; IGROV1 ovarian; OVCAR-3 ovarian; HS 578T breast; NCI/ADR-RES ovarian; TK-10 renal.
What all share (test): NCI-60 one-dose screen, 48 h (100 = growth as untreated, 0 = no growth, -100 = all killed)
Common to all, as to conditions: 10 µM

This is part of a sample that, as a whole, favours compounds with a hit. Of some 83,000 tested, about 20% had one in any assay.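 Single-dose data. Exposure time 48 hours. Values below 10 considered active.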 Unmarked numbers belong to inactive results. The source made the active and inactive calls.

Regarding `COc1cc2cc(Oc3ccc(NC(=O)Nc4ccc(Cl)c(C(F)(F)F)c4)cc3)c(C)nc2cc1OC`, the growth in the experiment on SK-MEL-2 melanoma is -49.8% (active); in the experiment on EKVX NSCLC, 8.83% (active); with SN12C renal it was 13.2%; in the experiment with UO-31 renal, -45.1% (active); with ACHN renal, 13.6%; with CAKI-1 renal, -8.92% (active). Moreover, the growth in the experiment with A498 renal was 10.5%; in the experiment on CCRF-CEM leukemia, -17.6% (active); in the experiment with MOLT-4 leukemia it was -27.9% (active); in the experiment on SR leukemia, -32.5% (active); in the experiment on RPMI-8226 leukemia it was -26.4% (active); in the experiment with OVCAR-8 ovarian it was 7.34% (active). The growth in the experiment with OVCAR-5 ovarian is 18%; in the experiment on OVCAR-4 ovarian it was 17.1%; in the experiment with SK-OV-3 ovarian it was -4.09% (active); with IGROV1 ovarian, -7.69% (active); with OVCAR-3 ovarian, -27.3% (active); in the experiment on HS 578T breast, 2.5% (active). The growth with NCI/ADR-RES ovarian was 2.01% (active).
Consider `COc1cc(/C=C2\CCCC3=C2NC(N)=NC3c2cc(OC)c(OC)c(OC)c2)cc(OC)c1OC` (stereo not drawn), for which the growth in the experiment with SK-MEL-2 melanoma was -0.813% (active); in the experiment on EKVX NSCLC, 56%; in the experiment on SN12C renal it was -5.19% (active); in the experiment on UO-31 renal, 34.3%; in the experiment with ACHN renal, -37.9% (active); in the experiment with CAKI-1 renal, -4.06% (active). The growth in the experiment on A498 renal was 0.45% (active); in the experiment with CCRF-CEM leukemia, 2.89% (active); with MOLT-4 leukemia, -3.56% (active); in the experiment on SR leukemia, 1.07% (active); with RPMI-8226 leukemia it was -15.4% (active); with OVCAR-8 ovarian, -35.8% (active). The growth with OVCAR-5 ovarian was 6.85% (active); in the experiment on OVCAR-4 ovarian, 27%; in the experiment with SK-OV-3 ovarian, 7.16% (active); with IGROV1 ovarian, -19.4% (active); in the experiment on OVCAR-3 ovarian, -17.7% (active); in the experiment on HS 578T breast it was 37%. In addition, the growth in the experiment with NCI/ADR-RES ovarian was 3.96% (active).
In the case of `COc1ccc2c(c1)OC(N)=C(C#N)C2c1cc(OC)c(OC)c(OC)c1` (stereo not drawn), the growth is 27.3% in the experiment with SK-MEL-2 melanoma; 49.7% with EKVX NSCLC; 25% in the experiment on SN12C renal; 47.2% with UO-31 renal; 32.8% with ACHN renal; 30.4% in the experiment on CAKI-1 renal. The growth was -14.1% (active) in the experiment with A498 renal; 7.72% (active) with CCRF-CEM leukemia; 7.89% (active) in the experiment with MOLT-4 leukemia; 4.02% (active) with SR leukemia; 11.6% in the experiment with RPMI-8226 leukemia; 14.6% with OVCAR-8 ovarian. Also, the growth with OVCAR-5 ovarian was 39.3%; in the experiment on OVCAR-4 ovarian it was 39.8%; with SK-OV-3 ovarian, 50%; in the experiment with IGROV1 ovarian, 7.64% (active); with OVCAR-3 ovarian, -39.8% (active); in the experiment on HS 578T breast, 25.3%. The growth with NCI/ADR-RES ovarian is -24.3% (active).
`NC(N)=N/N=C(\c1ccccc1)C(O)c1ccccc1` (stereo not drawn): the growth is 101% with SK-MEL-2 melanoma; 103% in the experiment on EKVX NSCLC; 99.6% with SN12C renal; 81.1% with UO-31 renal; 94.2% in the experiment on TK-10 renal; 109% in the experiment on ACHN renal. The growth in the experiment with MOLT-4 leukemia was 99.9%; with SR leukemia, 95.9%; in the experiment with RPMI-8226 leukemia, 94.5%; in the experiment on OVCAR-8 ovarian it was 105%; with OVCAR-5 ovarian, 112%; in the experiment with OVCAR-4 ovarian, 105%. Moreover, the growth with SK-OV-3 ovarian is 94.2%; with IGROV1 ovarian, 100%; with OVCAR-3 ovarian, 111%; in the experiment with NCI/ADR-RES ovarian, 111%.
For the compound `CCN(CC)CCOc1ccc2c(c1O)C(=O)c1ccccc1C2=O`, the growth with SK-MEL-2 melanoma is 88.1%; in the experiment with EKVX NSCLC, 100%; in the experiment with SN12C renal, 76.2%; with UO-31 renal it was 67.3%; in the experiment on TK-10 renal, 78%; with ACHN renal it was 56.9%. Besides, the growth with CCRF-CEM leukemia is 77.2%; with MOLT-4 leukemia it was 72.3%; in the experiment on SR leukemia, 63.5%; with RPMI-8226 leukemia, 90.3%; with OVCAR-8 ovarian, 62.4%; in the experiment with OVCAR-5 ovarian it was 104%. For the same compound, the growth in the experiment with OVCAR-4 ovarian is 85.5%; with SK-OV-3 ovarian it was 77.6%; with IGROV1 ovarian, 97.3%; with OVCAR-3 ovarian it was 94.7%; in the experiment on HS 578T breast, 84.6%; in the experiment on NCI/ADR-RES ovarian, 72%.
Take `NC1=NC(c2ccccc2)C2=C(N1)/C(=C/c1ccccc1)CCC2` (stereo not drawn): the growth is 87.1% in the experiment with SK-MEL-2 melanoma; 95% in the experiment on EKVX NSCLC; 91.6% in the experiment with SN12C renal; 70.5% in the experiment with UO-31 renal; 108% in the experiment with ACHN renal; 93.8% in the experiment with CAKI-1 renal. The growth with A498 renal is 75%; in the experiment with CCRF-CEM leukemia, 91%; with MOLT-4 leukemia, 77.8%; in the experiment with SR leukemia, 46%; in the experiment on RPMI-8226 leukemia, -7.58% (active); in the experiment with OVCAR-8 ovarian, 80%. Also, the growth in the experiment on OVCAR-5 ovarian was 106%; in the experiment with OVCAR-4 ovarian, 81.3%; in the experiment with SK-OV-3 ovarian it was 74%; with IGROV1 ovarian it was 100%; with OVCAR-3 ovarian, 81.6%; in the experiment with HS 578T breast, 88.5%. Also, in the experiment on NCI/ADR-RES ovarian, the growth was 95.8%.
As to `COc1cc2cc(Oc3ccc(NC(=O)c4ccc(Cl)c(C(F)(F)F)c4)cc3)c(C)nc2cc1OC`, the growth was 31.2% in the experiment on SK-MEL-2 melanoma; 18.8% with EKVX NSCLC; 24.1% with SN12C renal; 18.3% in the experiment on UO-31 renal; 26.6% in the experiment on ACHN renal; 21.6% in the experiment on CAKI-1 renal. The growth in the experiment with A498 renal was 24.3%; with CCRF-CEM leukemia it was 19.9%; in the experiment on MOLT-4 leukemia it was 18%; in the experiment on SR leukemia, 37.1%; with RPMI-8226 leukemia, 9.15% (active); with OVCAR-8 ovarian, 27.7%. In addition, the growth is 51.3% with OVCAR-5 ovarian; 42.4% in the experiment with OVCAR-4 ovarian; 27.7% with SK-OV-3 ovarian; 20.6% with IGROV1 ovarian; 0% (active) with OVCAR-3 ovarian; 41.6% in the experiment on HS 578T breast. Moreover, the growth in the experiment on NCI/ADR-RES ovarian is 14.1%.
As to `COc1cc2cc(Oc3ccc(NC(=O)Nc4ccc(C(F)(F)F)cc4)cc3)c(C)nc2cc1OC`, the growth in the experiment with SK-MEL-2 melanoma was 76.7%; with EKVX NSCLC, 75.7%; with SN12C renal it was 72.2%; with UO-31 renal, 87.6%; in the experiment on ACHN renal it was 56.1%; with CAKI-1 renal it was 70.4%. Also, the growth is 90.5% in the experiment with A498 renal; 68.5% in the experiment on CCRF-CEM leukemia; 61.9% in the experiment on MOLT-4 leukemia; 59.6% with SR leukemia; 52.7% in the experiment on RPMI-8226 leukemia; 37.8% in the experiment with OVCAR-8 ovarian. Moreover, the growth with OVCAR-5 ovarian is 92.9%; in the experiment on OVCAR-4 ovarian, 49%; in the experiment on SK-OV-3 ovarian, 38.8%; in the experiment on IGROV1 ovarian, 71.9%; in the experiment with OVCAR-3 ovarian, 67%; with HS 578T breast, 70.9%. In addition, in the experiment with NCI/ADR-RES ovarian, the growth is 64.1%.
